# Screens from PubChem BioAssay.
# Sampled rows, rich in hits. Any-hit rate of the full collection: about 19%.
# MCF10A rerep = inducers of DNA re-replication in MCF 10A breast cells | 2.9% of 350,000 active | Potency, µM (highest dose often 46.1 µM), inactives show at the top dose activity, positive = re-replication, usual class: activators | MCF 10A DNA re-replication, Hoechst nuclear intensity, 48 h | AID 624296; also: potency is read from the fitted curve at half-maximal effect; % of control where 0% means no effect; nearly all actives have a fitted effect of over 50% in size
# DT40 TDP1 CPT = growth inhibition of DT40 Tdp1-/-;hTDP1 cells with camptothecin (screen for TDP1 inhibitors). chicken DT40 Tdp1-/-;hTDP1 cells + 20 nM CPT, ATP luminescence, 48 h. Potency, µM (highest dose often 46.2 µM), for inactives: at the highest dose activity change, negative = growth inhibition, most hits filed as inhibitors. 12% of 420,000 active; also: potency is read from the fitted curve at half-maximal effect; % is scaled to controls: 0 for no effect and ±100 for the full control effect; nearly all actives have a fitted effect of over 55% in size
#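 Chicken DT40 Tdp1-/- cells stably complemented with human TDP1 were seeded at 400 cells/well in medium containing 20 nM camptothecin, exposed to pin-transferred compounds, and grown at 37 °C for at least 48 hr. Viability was read as ATP luminescence.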
# IL1B secr inh = inflammasome signaling inhibition, IL-1 beta readout. THP-1 LPS/ATP IL-1B secretion, AlphaLISA, 16 h; stronger effect = lower value. 4.7% of 360,000 active. AID 743279. activity change, % at 57.5 µM; in the data active = activity change below about -50%; inconclusive = mostly about -30% to -49%; also: % is scaled to controls: 0 for no effect and ±100 for the full control effect
#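 THP-1 cells pretreated 1 hr with compounds (up to 57.5 uM final), then stimulated with LPS (250 ng/mL final) plus ATP (1.25 mM final); secreted IL-1B measured by AlphaLISA after 16 hr, decreased signal indicating inhibition.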
# DT40 TDP1 no CPT = qHTS for Inhibitors of human tyrosyl-DNA phosphodiesterase 1 (TDP1): qHTS in cells in absence of CPT; DT40 Tdp1-/- hTDP1 cells, no CPT, ATP luminescence, 48 h; 15% of 420,000 active; Potency, µM (highest dose often 46.2 µM), inactives show top-dose activity change, negative = growth inhibition, actives largely listed as inhibitors; AID 686978, 2013; also: potency is read from the fitted curve at half-maximal effect; % is scaled to controls: 0 for no effect and ±100 for the full control effect; nearly all actives have a fitted effect of over 55% in size
#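 No-CPT arm: Tdp1-/-;hTDP1 DT40 cells (400/well) plus compounds, incubated ≥48 hr at 37 °C. Readout CellTiter-Glo luminescence.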
# BCR signal inh = blocks chronic active B-cell receptor signaling. Potency, µM (highest dose often 46.1 µM), without a hit: top-dose activity change, negative = inhibition, actives largely listed as inhibitors. AID 493014. 0.05% of 340,000 active. ABC-DLBCL IkBa-CBG/CBR reporter, luminescence ratio, 4 h; active = well fitted inhibition curve with a large enough effect in the signal ratio, with a control signal flat, not every such curve was filed as active; inconclusive = small, poorly fitted or top-dose-only effect, or effect the other way, or a change in a side signal; the % refers to the signal ratio;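 also: potency is read from the fitted curve at half-maximal effect; plate controls were basal doxycycline-induced cells for no effect and cells given 10 µM MG132 for full effect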
#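 Concentration-response series (up to 46 uM) were applied to TMD8 dual-reporter cells for 4 h at 37C with doxycycline. Green/red ratio, after filter-overlap correction, defined %Activity; red signal alone was normalised to basal cells and zero luminescence.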
# SW480 rereplic = induces DNA re-replication in SW480 colon adenocarcinoma cells | SW480 DNA re-replication, Hoechst DNA content imaging, 48 h | Potency, µM (titrated, usually from 46.1 µM), without a hit: top-dose re-replication activation, actives largely listed as activators | 1.8% of 340,000 active | AID 624297; also: potency is read from the fitted curve at half-maximal effect; % of control where 0% means no effect; nearly all actives have a fitted effect of over 55% in size
#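 Readout is total intensity of Hoechst-stained nuclei, excited at 405 nm and collected at 500-530 nm. Compound treatment lasted 48 hr at 37 C in 5% CO2 before staining.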
# Numbers without * were called inactive; i = inactive; ? = inconclusive; . = no result shown; ! = a repeat was not active; [ ] = another dose, or the depositor's remark. Unless noted, calls follow the shape of the dose curve; as a rule, active = well fitted curve in the direction sought with a large enough effect; inconclusive = small, poorly fitted or top-dose-only effect, or another doubt; inactive = no such curve, though single readings can be large; an effect the other way counts as inactive or inconclusive.
SMILES,MCF10A rerep,DT40 TDP1 CPT,IL1B secr inh,DT40 TDP1 no CPT,BCR signal inh,SW480 rereplic
COc1ccc(C(O)c2ncc(-c3ccc4ccccc4c3)[nH]2)cc1 (stereo unspecified),.,7%,-17,-7%,.,.
CCOC(=O)CNC(=O)CSc1nc(C(C)C)nc2c1cnn2-c1ccccc1,.,-22%,6,?,.,.
O=c1c(-c2cc(F)cc(F)c2)nc2cnc(N3CCNCC3)nc2n1Cc1cccs1,.,?,.,21µM*,.,.
O=C(Nc1cnn(Cc2c(Cl)cccc2Cl)c1)c1ccc([N+](=O)[O-])cc1,-6%,?,-8,16µM*,?,-1%
CN(c1nccc(=O)[nH]1)C1CCN(c2nc3ccccc3n2Cc2ccc(F)cc2)CC1,?,-4%,.,?,.,?
COc1ccc(C2=NOC(COc3ccc4c(C)cc(=O)oc4c3)C2)c(OC)c1 (stereo unspecified),26µM*,4.1µM*,0,5.2µM*,?,12µM*
O=C(COC(=O)c1ccc([N+](=O)[O-])s1)Nc1ccccc1,11%,?,17,-12%,1%,-2%
C/C(=N\Nc1cc(-c2ccccc2)nc(-c2ccc(Br)cc2)n1)c1cccc(N)c1,?,26µM*,-6,?,.,?
O=C(C1CCC1)N1CCc2cc(S(=O)(=O)Nc3ccc4c(c3)OCO4)ccc21,17%,11µM*,?,14µM*,11%,-8%
O=C(NC1CCCCC1)C(c1ccc2ncccc2c1)N(Cc1ccccc1)C(=O)c1ccc2c(c1)OCCO2 (stereo unspecified),0%,13µM*,-55*,?,-1%,-3%
Cc1c(C(=O)Nc2ccc(F)cc2F)nnn1-c1ccccc1Br,.,10µM*,.,13µM*,.,.
COc1ccc2c(C)c(CCC(=O)NCc3ccccc3OC)c(=O)oc2c1,.,-23%,.,-23%,.,.
Cc1noc(-c2ccc(N(C)Cc3ccccc3)c([N+](=O)[O-])c2)n1,.,21µM*,.,16µM*,.,.
O=c1c(-c2cccs2)nc2cnc(N3CCNCC3)nc2n1Cc1cccs1,.,7.3µM*,.,13µM*,.,.
O=C1c2ccccc2C(=O)c2cc(Cn3cc(-c4cccc(C(F)(F)F)c4)nn3)ccc21,.,?,.,-9%,.,.
COc1cc(CN2CCN(C(=O)c3ccc(-c4ccccc4)cc3)CC2)cc(OC)c1OC,1%,21µM*,-19,26µM*,-2%,-7%
CCN1CCN(Cc2ccc(NC(=O)c3cc(NC(=O)C(=O)c4c[nH]c5ccccc45)cc(OC)c3)cc2C(F)(F)F)CC1,?,23µM*,-80*,21µM*,?,?
FC(F)(F)c1cc(-c2ccccc2)nc(N2CCOCC2)n1,4%,8%,-10,-5%,6%,-1%[9.22 µM]
O=C(Nc1ccccc1)c1cc(C2COCCN2C(=O)C2CC2)on1 (stereo unspecified),.,-15%,83,-1%,.,.
CCOC(=O)N1CCN(CCC(=O)Nc2ccc(C)cc2)CC1,4%,-9%,14,3%,-15%,-4%
CN(/N=C/c1ccc(Br)o1)C1=NS(=O)(=O)c2ccccc21,23µM*,-7%,-7,-29%,-2%,?
CC1=CC(C)(C)N2C(=O)C(=Nc3ccc(O)cc3)c3cccc1c32,26%,4.1µM*,-53*,3.3µM*,?,?
O=C(O)c1ccc(Cl)c2c1C1C=CCC1C(c1ccccn1)N2 (stereo unspecified),.,.,.,.,13%,.
Cc1ccccc1NC(=O)CSc1nc2c(c(=O)n(C)c(=O)n2C)n1Cc1ccccc1F,.,0%,.,-9%,.,.
COCCN1C(=O)CS/C1=C(/C#N)C(=O)NCc1ccco1,1%,-4%,-18,1%,0%,16%
SMILES,MCF10A rerep,DT40 TDP1 CPT,IL1B secr inh,DT40 TDP1 no CPT,BCR signal inh,SW480 rereplic
Cc1nc2cc(C(F)(F)F)ccc2n1C1CCN(CC(=O)NC(C)(C)C)CC1,?,18µM*,-4,?,2%,-5%
CCOC(=O)N1CCC(NC(=O)c2cc3c(-c4ccc(OC)c(OC)c4)nn(C)c3s2)CC1,?,?,-9,21µM*,2%,-5%
c1ccc2c(NCCN3CCOCC3)nc(-c3ccoc3)nc2c1,.,16%,.,-5%,.,.
O=C(Cc1ccc(OCCC2CCCCC2)cc1)NO,.,7.1µM*,.,10µM*,.,.
CCOC(=O)C1(Cc2cccc(Cl)c2)CCCN(C(=O)c2cc(C)n(C)n2)C1 (stereo unspecified),7%,?,-5,?,?,-10%
COc1cccc(NC(=O)Cn2cnc3c(nc4n3CCCCC4)c2=O)c1,.,-18%,.,-6%,.,.
Cc1ccc(OCCSc2nc(NC(C)C)nc(NC(C)C)n2)cc1,13µM*,?,11,?,?,8%
CC(C)(C)c1ccc(OCCN2CCCC2)cc1,5%,-12%,14,3%,9%,1%
O=C(c1ccc2c(=O)n(CCc3ccccc3)c(=O)[nH]c2c1)N1CCN(c2ccccc2)CC1,4%,?,-6,?,17%,-13%
COc1ccc2oc(=O)c(-c3cn4ccc(C)cc4n3)cc2c1,15µM*,19%,88,-2%,1%,?
CC(C)CN(C(=O)COC(=O)c1ccc2c(c1)OCO2)c1c(N)n(Cc2ccccc2)c(=O)[nH]c1=O,9%,-17%,-55*,-19%,0%,0%
CCOC(=O)c1c(S(=O)(=O)N2CCCC(C(=O)NCc3ccccc3OC)C2)c(C)n(C)c1C (stereo unspecified),.,-24%,.,-1%,7%,.
Cc1oc(-c2cccc3ccccc23)nc1CN1CCN(c2ncnc3ccccc23)CC1,?,16µM*,0,12µM*,?,0%
COc1ccc(NC(=O)c2ccc(NC(=O)CN3CCN(c4ccccc4O)CC3)cc2)cc1,.,18µM*,-19,18µM*,.,.
COc1ccc(CC(=O)NCc2ccc(Cl)cc2)cc1S(=O)(=O)N1CCOCC1,10%,4%,18,-11%,0%,3%
CCOc1ccc(C(=O)C2CCN(C(=O)c3ccc([N+](=O)[O-])cc3)CC2)cc1,-3%,?,-3,21µM*,4%,-18%
COc1ccccc1NC(=O)NCCN1CCN(c2cccc(Cl)c2)CC1,-6%,?,?,23µM*!,0%,-10%
Cc1ccnc(NC(=O)c2ccc([N+](=O)[O-])o2)c1,4.1µM*,21µM*,.,?,3%,5.8µM*
O=C(Cn1ncc2c3ccccc3n(Cc3ccccc3)c2c1=O)NCc1ccccc1,.,0%,.,?,.,.
C=CCN(c1ccccc1)S(=O)(=O)c1cccc(C(=O)NCC(c2ccc(OC)cc2)N2CCCCC2)c1 (stereo unspecified),?,5.8µM*,-66*,5.8µM*,1%,?
CCN(CC)CCCN(Cc1cc2cc3c(cc2[nH]c1=O)OCCO3)C(=O)Nc1ccccc1,14%,?,-18,?,?,4%[9.22 µM]
O=C(NC(Cc1ccccc1)C(=O)N1CCN(c2ccc(F)cc2)CC1)c1ccccc1 (stereo unspecified),.,?,7,26µM*,.,.
